HEK cytotox = cytotoxic compounds in HEK 293 cells | HEK 293 viability, ATP luminescence (CellTiter-Glo), 48-72 h | Potency, µM (series often up to 115 µM), usual class: inhibitors | actives 6.6% (n = 94,000); further: nearly all actives have a fitted effect of over 60% in size
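ATP-coupled CellTiter-Glo luminescence served as viability read-out, recorded 10 min after reagent addition at room temperature. HEK 293 cells, 250 cells/well, had been incubated with pintool-transferred compound for 48 or 72 hr at 37 degree Celsius.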
NPR1 antag = human Npr1 receptor antagonism. Potency, µM (highest dose often 46.3 µM), most hits filed as inhibitors. P16066. actives 1.6% (n = 76,000). HEK293 hNpr1 GloSensor cGMP, ANP-stimulated luminescence; calls by dose curve; further: nearly all actives have a fitted effect of over 60% in size
Target sequence (P16066 whole entry, looked up): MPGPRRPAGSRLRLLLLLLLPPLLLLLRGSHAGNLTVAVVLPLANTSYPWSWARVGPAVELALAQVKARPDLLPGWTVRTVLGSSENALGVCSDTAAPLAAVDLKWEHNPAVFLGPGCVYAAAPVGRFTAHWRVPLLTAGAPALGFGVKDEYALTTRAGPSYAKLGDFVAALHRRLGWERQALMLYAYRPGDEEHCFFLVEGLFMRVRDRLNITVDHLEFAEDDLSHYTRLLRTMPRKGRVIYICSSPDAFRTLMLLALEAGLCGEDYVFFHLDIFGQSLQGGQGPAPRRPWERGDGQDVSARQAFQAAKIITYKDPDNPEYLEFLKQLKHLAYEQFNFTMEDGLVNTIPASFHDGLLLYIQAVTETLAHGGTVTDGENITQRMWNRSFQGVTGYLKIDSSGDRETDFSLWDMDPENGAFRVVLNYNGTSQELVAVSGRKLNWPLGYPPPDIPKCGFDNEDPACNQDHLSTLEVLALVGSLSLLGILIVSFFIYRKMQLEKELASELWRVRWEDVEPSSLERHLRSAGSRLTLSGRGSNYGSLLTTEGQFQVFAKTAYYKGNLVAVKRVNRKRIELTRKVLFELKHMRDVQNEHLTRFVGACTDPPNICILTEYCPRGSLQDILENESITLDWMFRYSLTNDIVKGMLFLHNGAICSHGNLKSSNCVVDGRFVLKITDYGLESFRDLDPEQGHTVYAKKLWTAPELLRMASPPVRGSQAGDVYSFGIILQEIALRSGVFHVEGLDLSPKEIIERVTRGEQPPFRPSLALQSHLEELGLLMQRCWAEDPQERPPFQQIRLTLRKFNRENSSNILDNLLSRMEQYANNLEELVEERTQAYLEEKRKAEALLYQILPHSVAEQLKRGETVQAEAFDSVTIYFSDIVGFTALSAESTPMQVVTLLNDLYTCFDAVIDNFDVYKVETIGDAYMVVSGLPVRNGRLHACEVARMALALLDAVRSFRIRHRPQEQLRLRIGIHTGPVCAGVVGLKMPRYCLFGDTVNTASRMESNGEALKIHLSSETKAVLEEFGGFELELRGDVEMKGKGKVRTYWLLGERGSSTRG
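Compound pre-incubated 30 min at room temperature on GloSensor-loaded HEK293 cells stably carrying hNpr1 and the pGS-40F cGMP biosensor. Stimulation uses hNppA at 0.1 nM final; luminescence is taken at baseline and 20 min post-agonist.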
HEK293 viab = cell viability loss counter-screen; HEK-293-SNCA-luc viability, GF-AFC fluorescence, 24 h; Potency, µM (series often up to 57.1 µM), most hits filed as cytotoxic; actives 0.12% (n = 150,000); AID 1671193; further: nearly all actives have a fitted effect of over 30% in size
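HEK-293-SNCA-luc cells (1500/well) plated 24 h, then exposed 24 h to a dilution series; GF-AFC added 30 min at 37C, fluorescence 405/540 nm; normalised to medium-only and DMSO wells, Hill fit.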
SNCA expr inh = inhibitors of alpha-synuclein (SNCA) gene expression; HEK-293 SNCA-luciferase knock-in, luminescence, 24 h; actives 0.17% (n = 140,000); Potency, µM (titrated, usually from 57.2 µM), most hits filed as inhibitors; further: nearly all actives have a fitted effect of over 45% in size
Luciferase inh = blocks purified firefly luciferase enzyme activity. P08659. purified P. pyralis luciferase, luminescence, biochemical. Potency, µM (titrated, usually from 115 µM), most hits filed as inhibitors. actives 2.5% (n = 76,000). AID 1347043; further: nearly all actives have a fitted effect of over 65% in size
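Purified P. pyralis luciferase (10nM final) in 50mM Tris acetate pH 7.5, 10mM Mg acetate, 0.01% Tween-20, 0.05% BSA with 10uM D-luciferin and 10uM ATP. Compounds titrated qHTS. Luminescence imaged on CCD.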
NIH3T3 tox = kills NIH 3T3 cells; actives 4.3% (n = 94,000); AID 1345082; NIH 3T3 viability, CellTiter-Glo ATP luminescence, 48-72 h; Potency, µM (doses to about 96.7 µM), hits mostly inhibitors; further: nearly all actives have a fitted effect of over 55% in size
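Mouse fibroblast NIH 3T3 cells, 400 per well, received compound via pintool and were incubated for 48 or 72 hr prior to CellTiter-Glo ATP luminescence measurement.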
A number is an active result; i = inactive; ? = inconclusive; nt = no result shown; [ ] = another dose, or the depositor's remark. Sampled rows, rich in hits. Any-hit rate of the full collection: about 7.4%. Unless noted, the call rests on the fitted dose curve; in most records, active means well fitted curve in the direction sought with a large enough effect; inconclusive means small, poorly fitted or top-dose-only effect, or another doubt; inactive means no such curve, though single readings can be large; an effect the other way counts as inactive or inconclusive.

SMILES	HEK cytotox	NPR1 antag	HEK293 viab	SNCA expr inh	Luciferase inh	NIH3T3 tox
CCN1c2cc(C(=O)Nc3cccc(Br)c3)ccc2C(=O)N2CCCCCC21 (stereo not given)	17.8µM	i	i[12.5 µM]	?	i	28.2µM
Cc1nc(-c2ccc(F)cc2)n(CC(=O)NCc2ccc3c(c2)OCO3)c(=O)c1CCO	i	i	i	i	i	?
CN1CCN(c2ccc(-c3noc([C@@H]4CCCN4Cc4ccccc4)n3)cn2)CC1	71µM	i	i	i	i	100µM
CCO[C@H]1CN(C(=O)CCCc2nc(-c3ccccc3OC)no2)C[C@@H]1O	i	i	i	i	i	i
Cc1nc2cccnc2n1CC1CCCN(S(=O)(=O)c2cccc(Cl)c2)C1 (stereo not given)	?	?	i	i	i	?
Cc1cccc(CN2CCc3c(n(Cc4cccnc4)n(-c4ccccc4)c3=O)C2)n1	i	i	i	i	i	100µM
O=C(Cc1c[nH]c2ncc(-c3ccccc3)cc12)Nc1ccc(Cl)cc1	?	?	i	i	i	?
Cc1ccc(NC(=O)Nc2cccc(-c3ccc(N4CCOCC4)nn3)c2)cc1F	i	i	i	i	?	i
COc1ccc2cc(C3CN(Cc4nc(C(N)=O)no4)CCO3)ccc2c1 (stereo not given)	i	i	i	i	i	i
CCOc1ccc(NC(=O)c2cc3n(n2)CC(c2ccc4c(c2)OCO4)OC3)cc1 (stereo not given)	22µM	16µM	?	?	?	?
O=C(NCc1cccc(Cl)c1)C1CCCN(Cc2cccc(-c3ccsc3)c2)C1 (stereo not given)	31.6µM	nt	nt	nt	nt	39.8µM
COc1cccc(-c2ccc(CN3CCCC(NC(=O)c4cccnc4)C3)cc2)c1 (stereo not given)	28µM	nt	nt	nt	nt	?
CN1C[C@@H](NC(=O)c2ccccc2)C[C@H]1c1nc(-c2ccc3c(c2)OCO3)no1	79µM	i	i	i	i	?
O=[S+]1([O-])NCC2(CCN(Cc3ccc(OC(F)(F)F)cc3)C2)Nc2ccccc21 (stereo not given)	79.4µM	i	i	i	i	?
CC(C)NC(=O)N1C[C@@H](Oc2cccnc2)C[C@H]1C(=O)N1CCOCC1	i	i	i	i	i	i
CCOC(=O)C1(Cc2cccc(OC)c2)CCCN(C(=O)CSc2ccncc2)C1 (stereo not given)	28µM	i	i	i	i	i
CC1CCN(C(=O)c2csc(N3CCN(c4ccc(Cl)cc4)CC3)n2)CC1	?	?	i	?	i	?
Cc1ccc([S+](=O)([O-])NC2CCCN(Cc3cccc(-c4ccc(C)c(Cl)c4)c3)C2)cc1 (stereo not given)	28.2µM	nt	i	i	nt	?
CN(CC[C@H]1CN(C(=O)c2ccnc(Cl)c2)CC[C@H]1CC(=O)O)c1ccccc1	i	i	i	i	i	28µM
Cc1cnn(CCC(=O)N2C[C@@H](CO)[C@H](c3ccccn3)C2)c1	i	i	i	i	i	i
CC(C)CN(CCCNC(=O)CN1C(=O)COc2ccc(S(=O)(=O)N3CCCCCC3)cc21)CC(C)C	nt	nt	i	28.2µM	nt	nt
Cc1cc(=O)n(CC(=O)Nc2cc(Cl)ccc2C)c(N2CCC(C)CC2)n1	35µM	?	i	?	i	35µM
O=C(Cc1c[nH]c2ncc(-c3ccc(F)cc3)cc12)NCc1cccnc1	?	?	i	i	?	?
CC1=C(C(=O)OC(C)C)C(c2ccccc2F)N2C(CC(=O)N3CCOCC3)=CSC2=N1 (stereo not given)	i	i	i	i	i	i
COc1ccccc1-c1cn2c(n1)CO[C@@H](CNCc1ccc(F)c(F)c1)C2	?	i	i	i	i	?
SMILES	HEK cytotox	NPR1 antag	HEK293 viab	SNCA expr inh	Luciferase inh	NIH3T3 tox
Cc1cc(-c2cnc3[nH]cc(CC(=O)NCc4cccnc4)c3c2)ccn1	?	i	i	i	i	?
COc1ccc(CN2CCc3nc(C(=O)NCc4cccc(F)c4)oc3CC2)cc1	?	i	i	i	i	?
NCc1ccc(-c2ccc(F)cc2)cc1	100µM	nt	i	i	nt	89µM
CSCC(=O)N[C@H]1CCN2C(=O)N(c3ccc(C(C)C)cc3)C(=O)[C@@H]2C1	i	i	i	i	32µM	i
COc1ccc(-c2nc(N3CCOCC3)cc3c2CN(Cc2ccccc2)C3=O)cc1OC	?	i	i	i	i	?
CCS(=O)(=O)N1CCCCCCNC(=O)[C@@H]2C[C@@H](C(=O)NCCc3c[nH]c4ccccc34)C[C@@H]21	35µM	i	i	i	i	i
Cn1cccc1C(=O)N1CCC(n2cc(-c3nc(-c4ccccc4)no3)nn2)C1 (stereo not given)	44.7µM	17.8µM	i	i	?	?
Cc1nn(-c2ccccc2)c2c1C(C(C)C)N(C1CCN(C(=O)c3ccc(C(F)(F)F)cc3)C1)C2=O (stereo not given)	?	nt	nt	nt	nt	16µM
O=C(NCc1ccccn1)c1cccc(OC2CCN(c3cnccn3)CC2)c1	44.7µM	?	i	i	i	?
COc1ccc(C(=O)N2CC(C(=O)N(C)C)C3(CCOCC3)C2)cc1 (stereo not given)	i	i	i	i	i	i
CC(=O)N1CCCN(Cc2nc(-c3cccc(Oc4ccccc4)c3)oc2C)CC1	?	i	i	?	i	?
Cc1noc2c(-c3cccnc3NC(C)C)cc(-c3ccccc3)nc12	?	i	i	i	i	?
O=C(Cc1ccccc1F)N1CCN(c2cc(-c3ccc(Cl)cc3)[nH]n2)CC1	i	i	i	i	i	i
COCC1CN(C)CC12CCN(C(=O)Cc1ccc(OC)c(Cl)c1)CC2 (stereo not given)	89.1µM	i	i	i	i	i
O=C1N(c2ccccc2)c2ccccc2C12CCN(Cc1cccnc1)C2 (stereo not given)	?	nt	i	i	nt	?
CN(Cc1ccccc1)C(=O)[C@H]1C[C@@H](O)[C@H](O)[C@@H]2N=C(Nc3ccc(Cl)cc3)S[C@@H]21	i	i	i	?	i	i
Cc1n[nH]c(C)c1C(N)C(=O)NCc1scnc1-c1ccccc1 (stereo not given)	i	i	i	i	i	i
O=C(NCCc1ccc(F)cc1)C1CCCCN1Cc1ccc(-c2ccsc2)cc1 (stereo not given)	35µM	nt	i	i	nt	32µM
O=C(Nc1ccc(-c2cccc(F)c2)cc1)C1CCCN1Cc1ccc(CO)o1 (stereo not given)	35µM	i	i	i	?	?
Cc1cc(CN2CCC3(C2)C(=O)N(Cc2ccccc2)c2ccccc23)no1 (stereo not given)	50.1µM	i	i	i	i	?
COc1ccc(-c2cnc3[nH]cc(CC(=O)Nc4cccc(F)c4)c3c2)cc1	?	i	?	i	i	?
